# Bioassay records (PubChem)
# TRPML1 inh = inhibitors of human TRPML1 channel. actives 0.02% (n = 390,000). activity change, negative = inhibition, % (test concentration not listed). TRPML1-inducible cells, Ca2+ dye fluorescence, FDSS; stronger effect = lower value; inhibition of EC80 agonist-evoked calcium signal. Q9GZU1; in the data active = activity change below about -50%;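 also: stimulus is agonist 54-4 at its EC80 concentration; % is scaled to controls: 0 for no effect and ±100 for the full control effect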
# Target sequence (Q9GZU1 whole entry, looked up): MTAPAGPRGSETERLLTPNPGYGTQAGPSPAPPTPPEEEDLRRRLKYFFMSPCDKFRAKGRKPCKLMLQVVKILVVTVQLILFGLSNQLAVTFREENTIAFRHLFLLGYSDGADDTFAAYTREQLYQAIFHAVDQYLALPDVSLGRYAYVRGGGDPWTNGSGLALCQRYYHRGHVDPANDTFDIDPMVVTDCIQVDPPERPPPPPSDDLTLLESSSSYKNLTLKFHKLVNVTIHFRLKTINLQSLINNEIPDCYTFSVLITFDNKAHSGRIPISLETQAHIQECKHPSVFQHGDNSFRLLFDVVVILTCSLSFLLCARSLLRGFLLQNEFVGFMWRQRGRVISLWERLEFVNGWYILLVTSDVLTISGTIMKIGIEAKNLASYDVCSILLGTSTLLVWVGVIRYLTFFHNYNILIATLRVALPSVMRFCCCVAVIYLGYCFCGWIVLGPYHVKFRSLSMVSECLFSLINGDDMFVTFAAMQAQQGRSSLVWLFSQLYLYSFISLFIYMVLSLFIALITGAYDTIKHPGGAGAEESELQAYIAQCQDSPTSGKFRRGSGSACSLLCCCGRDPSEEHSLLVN
#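 Tet-induced TRPML1-DL cells loaded with Ca8 no-wash calcium dye were read kinetically on FDSS. Compound addition was followed by EC80 agonist 54-4 (4 uM final); inhibition was read over 110 s.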
# TRPML1 ag = activates the human TRPML1 channel | Q9GZU1 | TRPML1-expressing cells, Ca2+ dye fluorescence, FDSS | activation, % (test concentration not listed) | actives 0.12% (n = 410,000); in the data active = activation above about 50%; also: 0% is about no effect
#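 Kinetic FDSS Ca2+ read in Tet-induced TRPML1-DL cells (ABD Ca8 dye plus quencher, 45-90 min RT loading): baseline, then compound, then 110 s agonist window; EC80 agonist 54-4 at 4uM final added afterwards for a 110 s antagonist window.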
# TRPV1 PAM = enhances activation of the human vanilloid receptor TRPV1; Q8NER1; TRPV1-expressing cells, Fluo-8 calcium influx, capsaicin EC20 potentiation; potentiation, % at 8.33 µM; actives 0.02% (n = 320,000); in the data active = potentiation above about 80%; also: 0% is about no effect
#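 Cells expressing TRPV1 were dye-loaded with Fluo-8 and read kinetically: 10 s baseline, 3 min after compound (agonist portion), then 2 min after EC20 capsaicin (allosteric enhancer portion). Calcium-bound dye fluorescence at 480/520 nm.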
# TRHR agonist = TRH receptor (human) agonism; activation, % at 2 µM; TRHR cells, calcium flux fluo-8, FDSS agonist mode; actives 0.18% (n = 360,000); P34981; in the data active = activation above about 30%; also: 0% is about no effect
#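 Read-out: compound-evoked intracellular calcium rise in TRHR cells, fluo-8 dye, kinetic FDSS fluorescence at 1 s/cycle following a 10-cycle baseline. Cells cultured overnight before dye loading (30 min–1.5 h, RT).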
# TRPV1 ag = agonists of human vanilloid receptor 1 (TRPV1). Q8NER1. TRPV1-expressing cells, Fluo-8 calcium influx, agonist mode. activation, % at 8.33 µM. actives 0.19% (n = 320,000); in the data active = activation above about 80%; also: 0% is about no effect
#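 Cells expressing TRPV1 were dye-loaded with Fluo-8 and read kinetically: 10 s baseline, 3 min after compound (agonist portion), then 2 min after EC20 capsaicin (allosteric enhancer portion). Calcium-bound dye fluorescence at 480/520 nm.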
# TRHR PAM = TRH receptor (human) allosteric enhancement. AID 493056. enhancement, % at 2 µM. TRHR cells, fluo-8 calcium fluorescence, EC20 TRH enhancement. actives 0.66% (n = 360,000); in the data active = enhancement above about 30%; also: 0% is about no effect
#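 TRHR-expressing cells loaded with fluo-8 calcium dye were read kinetically (ex 480/em 530) during compound addition, then stimulated with an EC20 of TRH (10 nM final). Enhancement of the Gq-mediated intracellular calcium response was scored.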
# The depositor's hits bear a star; ? = inconclusive; . = not tested or not shown. In the library only some 0.96% were active in any assay of this set; here they are far more common.
SMILES,TRPML1 inh,TRPML1 ag,TRPV1 PAM,TRHR agonist,TRPV1 ag,TRHR PAM
COc1ccccc1-c1ccc(/C=C2\C=CC(=O)O2)o1,-17,84*,4,73*,?,4
CSc1nnc(N2C(=O)C(O)=C(C(=O)c3ccco3)C2c2cccc(Cl)c2)s1 (stereo not given),-20,-1,5,16,14,0
Cc1cc2c(s1)c1cnn(Cc3cc(F)cc(F)c3F)c(=O)c1n2C,.,.,.,0,.,-1
Cc1ccccc1CN(C)C(C)C(=O)Nc1ccccc1F (stereo not given),-12,2,-12,-1,19,40*
CN(C)C=Nc1c(Br)cc(Br)c2nonc12,-6,62*,-9,141*,?,11
O=S(=O)(c1ccc2ccccc2c1)N1CCCCCC1,10,0,12,-1,-4,31*
Cc1c(Cl)cccc1-n1c(SCC(=O)NCc2ccccc2)nc2n[nH]c(C)c2c1=N,21,2,.,-1,.,42*
CC(C)(C)c1ccc(NC(=O)c2ccsc2)cc1,3,0,6,0,83*,-4
COc1ccc(CN(Cc2ccccc2)C(C)=O)cc1COc1ccc(NC(C)=O)cc1,.,-1,.,.,.,.
CC(=O)Nc1ccc(NC(=O)C(C)OC(=O)/C(C#N)=C/c2ccc(N(C)C)cc2)cc1 (stereo not given),3,26,-12,24,28,-2
O=C(C[n+]1cc(Br)cc2ccccc21)c1ccc(O)c(O)c1,.,1,.,.,.,.
CC(C)Cc1nn2c(=O)cc(COC(=O)c3ccccc3NC(=O)c3ccccc3)nc2s1,-56*,0,.,-1,.,3
C#CCN(C1CCCC1)S(=O)(=O)C=C,.,-1,.,.,.,.
CCC(C(=O)N1CC2(C)CC1CC(C)(C)C2)N1C(=O)c2ccccc2C1=O (stereo not given),-2,0,-26,0,22,-5
COc1ccc(NC(=O)CSc2nnc3c(n2)[nH]c2ccc(S(=O)(=O)N(C)C)cc23)c(OC)c1,.,0,.,.,.,.
OCCCc1nc2n(n1)C(c1ccccc1)C=C(c1ccc(F)cc1)N2 (stereo not given),8,16,9,-1,-3,-4
C/C(=N\NC(N)=O)C1(C)CCCCC1,2,0,19,0,-12,35*
Cc1[nH]c2ccccc2c1C(=O)C(C)Sc1nc2ccccc2c(=O)n1Cc1cccnc1 (stereo not given),.,-1,.,.,.,.
CN(C1CCS(=O)(=O)C1)S(=O)(=O)c1ccccc1 (stereo not given),12,1,13,-1,-9,30*
Cc1cc[n+](CC(=O)c2ccc(F)cc2)c2ccccc12,.,-1,.,.,.,.
Nc1cc(-c2ccccc2)c[nH]c1=O,.,.,.,1,.,1
CN([C@@H](C(=O)OC(C)(C)C)c1ccccc1)S(=O)(=O)c1cccc(S(=O)(=O)N(C)[C@@H](C(=O)OC(C)(C)C)c2ccccc2)c1,-19,71*,10,0,-1,5
N#C/C(=C\c1ccc(/C=C(/C#N)c2nn(CCO)c(N)c2C#N)cc1)c1nn(CCO)c(N)c1C#N,-22,0,17,1,-2,1
Cc1ccc(-n2nc(C)c3c(C)c(CCC(=O)NCc4ccco4)c(C)nc32)cc1,16,1,-13,0,82*,2
CC(=O)Nc1ccccc1NS(=O)(=O)c1ccccc1NO,5,1,3,0,-3,6
SMILES,TRPML1 inh,TRPML1 ag,TRPV1 PAM,TRHR agonist,TRPV1 ag,TRHR PAM
CN(C)CCCNc1cc(N2CCN(C)CC2)ncn1,.,-1,.,.,.,.
COC(=O)c1ccc(NC(=O)c2nc(S(=O)(=O)Cc3ccccc3F)ncc2Cl)cc1,.,1,.,.,.,.
CC(C)CC(NC(=O)c1ccc(Cl)cc1)C(=O)O (stereo not given),-5,1,10,0,-7,33*
COc1cc(OC)c(/C=C/c2c3ccccc3cc[n+]2C)c(OC)c1,.,0,.,.,.,.
COC(=O)[C@@H]1N2C(=O)[C@@H](NC(=O)C(C)Oc3ccccc3)[C@H]2SC1(C)C (stereo not given in full),.,0,.,.,.,.
CN1CCC(N(C)S(=O)(=O)c2ccc(Cl)cc2)CC1,-8,0,-5,0,3,35*
CCc1nc(=O)c(-c2ccccc2)c(C)n1-c1ccccc1,-53*,2,25,0,0,37*
O=C(c1c(F)cccc1F)N1CCCc2ccccc21,7,0,16,0,-3,32*
